# Test results from publication PMC11006913.
# Substitutions are numbered along the chain they refer to.
# Key:
# Assay in all cases: PBM; 200 nM protein, PBS
# Details in all cases: dsDNA, one strand shown
# [1] = molecular target: T1, PAX4 (Homo sapiens, UniProt O43316 9-242, R200K)
# T1 sequence: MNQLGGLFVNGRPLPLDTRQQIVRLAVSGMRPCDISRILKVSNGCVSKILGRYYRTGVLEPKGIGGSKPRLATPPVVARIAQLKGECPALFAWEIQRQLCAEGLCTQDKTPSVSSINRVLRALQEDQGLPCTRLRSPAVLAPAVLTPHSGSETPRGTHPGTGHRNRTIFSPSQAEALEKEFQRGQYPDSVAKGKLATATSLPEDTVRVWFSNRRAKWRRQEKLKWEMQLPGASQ
# [2] = molecular target: T2, PAX4 (Homo sapiens, UniProt O43316 9-242)
# T2 sequence: T1 sequence with K192R
# [3] = molecular target: HOXA2 (Homo sapiens, UniProt O43364 129-215, R185T)
# Chain of HOXA2 (Homo sapiens, UniProt O43364 129-215, R185T) (O43364 129-215 R185T): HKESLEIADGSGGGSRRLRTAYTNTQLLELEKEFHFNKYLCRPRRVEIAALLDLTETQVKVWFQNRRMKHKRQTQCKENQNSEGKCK
# [4] = molecular target: T3, PAX4 (Homo sapiens, UniProt O43316 9-242, R200Q)
# T3 sequence: T1 sequence with K192Q
# [5] = molecular target: HOXA2 (Homo sapiens, UniProt O43364 129-215, R185K)
# Chain of HOXA2 (Homo sapiens, UniProt O43364 129-215, R185K) (O43364 129-215 R185K): as the sequence (O43364 129-215 R185T) above, with T57K counted along it
# [6] = molecular target: T4, PAX4 (Homo sapiens, UniProt O43316 9-242, F177V)
# T4 sequence: T1 sequence with F169V, K192R
# [7] = molecular target: T5, PAX4 (Homo sapiens, UniProt O43316 9-242, F177Y)
# T5 sequence: T1 sequence with F169Y, K192R
# [8] = molecular target: T6, PAX4 (Homo sapiens, UniProt O43316 9-242, R227W)
# T6 sequence: T1 sequence with K192R, R219W
# [9] = molecular target: HOXA2 (Homo sapiens, UniProt O43364 129-215, Y150S)
# Chain of HOXA2 (Homo sapiens, UniProt O43364 129-215, Y150S) (O43364 129-215 Y150S): as the sequence (O43364 129-215 R185T) above, with Y22S, T57R counted along it
# [10] = molecular target: HOXA2 (Homo sapiens, UniProt O43364 129-215)
# Chain of HOXA2 (Homo sapiens, UniProt O43364 129-215) (O43364 129-215): as the sequence (O43364 129-215 R185T) above, with T57R counted along it
# [11] = molecular target: ALX3 (Homo sapiens, UniProt O95076 139-225, N203Q)
# Chain of ALX3 (Homo sapiens, UniProt O95076 139-225, N203Q) (O95076 139-225 N203Q): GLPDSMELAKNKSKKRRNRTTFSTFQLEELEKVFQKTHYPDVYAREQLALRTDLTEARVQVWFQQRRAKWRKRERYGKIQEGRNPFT
# [12] = molecular target: ALX3 (Homo sapiens, UniProt O95076 139-225)
# Chain of ALX3 (Homo sapiens, UniProt O95076 139-225) (O95076 139-225): as the sequence (O95076 139-225 N203Q) above, with Q65N counted along it
# [13] = molecular target: ALX3 (Homo sapiens, UniProt O95076 139-225, L168Q)
# Chain of ALX3 (Homo sapiens, UniProt O95076 139-225, L168Q) (O95076 139-225 L168Q): as the sequence (O95076 139-225 N203Q) above, with L30Q, Q65N counted along it
# [14] = molecular target: ALX3 (Homo sapiens, UniProt O95076 139-225, L168V)
# Chain of ALX3 (Homo sapiens, UniProt O95076 139-225, L168V) (O95076 139-225 L168V): as the sequence (O95076 139-225 N203Q) above, with L30V, Q65N counted along it
# [15] = molecular target: ALX3 (Homo sapiens, UniProt O95076 139-225, N203S)
# Chain of ALX3 (Homo sapiens, UniProt O95076 139-225, N203S) (O95076 139-225 N203S): as the sequence (O95076 139-225 N203Q) above, with Q65S counted along it
# [16] = molecular target: T7, NKX2-6 (Homo sapiens, UniProt A6NCS4 118-204)
# T7 sequence: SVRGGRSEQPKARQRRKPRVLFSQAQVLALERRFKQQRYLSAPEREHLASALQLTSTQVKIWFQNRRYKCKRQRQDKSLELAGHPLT
# [17] = molecular target: T8, NKX2-6 (Homo sapiens, UniProt A6NCS4 118-204, F151L)
# T8 sequence: T7 sequence with F34L
sequence,measurement,setting,value
GGCTTCCA,binding signal,[1],"9.19 upbm affinity estimate (log intensity, higher = more binding, comparable within an allelic series)"
same,binding signal,[2],"9.03 upbm affinity estimate (log intensity, higher = more binding, comparable within an allelic series)"
same,binding signal,[3],"7.05 upbm affinity estimate (log intensity, higher = more binding, comparable within an allelic series)"
same,binding signal,[4],"9.42 upbm affinity estimate (log intensity, higher = more binding, comparable within an allelic series)"
same,binding signal,[5],"10.4 upbm affinity estimate (log intensity, higher = more binding, comparable within an allelic series)"
same,binding signal,[6],"9.33 upbm affinity estimate (log intensity, higher = more binding, comparable within an allelic series)"
same,binding signal,[7],"9.37 upbm affinity estimate (log intensity, higher = more binding, comparable within an allelic series)"
same,binding signal,[8],"9.41 upbm affinity estimate (log intensity, higher = more binding, comparable within an allelic series)"
same,binding signal,[9],"10.5 upbm affinity estimate (log intensity, higher = more binding, comparable within an allelic series)"
same,binding signal,[10],"7.18 upbm affinity estimate (log intensity, higher = more binding, comparable within an allelic series)"
GAAGGACC,binding signal,[1],"9.27 upbm affinity estimate (log intensity, higher = more binding, comparable within an allelic series)"
same,binding signal,[2],"9.3 upbm affinity estimate (log intensity, higher = more binding, comparable within an allelic series)"
same,binding signal,[11],"7.9 upbm affinity estimate (log intensity, higher = more binding, comparable within an allelic series)"
same,binding signal,[4],"9.41 upbm affinity estimate (log intensity, higher = more binding, comparable within an allelic series)"
same,binding signal,[6],"9.34 upbm affinity estimate (log intensity, higher = more binding, comparable within an allelic series)"
same,binding signal,[12],"7.9 upbm affinity estimate (log intensity, higher = more binding, comparable within an allelic series)"
same,binding signal,[7],"9.33 upbm affinity estimate (log intensity, higher = more binding, comparable within an allelic series)"
same,binding signal,[13],"7.8 upbm affinity estimate (log intensity, higher = more binding, comparable within an allelic series)"
same,binding signal,[14],"7.85 upbm affinity estimate (log intensity, higher = more binding, comparable within an allelic series)"
same,binding signal,[8],"9.46 upbm affinity estimate (log intensity, higher = more binding, comparable within an allelic series)"
same,binding signal,[15],"7.83 upbm affinity estimate (log intensity, higher = more binding, comparable within an allelic series)"
GAGCAGGC,binding signal,[1],"9.17 upbm affinity estimate (log intensity, higher = more binding, comparable within an allelic series)"
same,binding signal,[2],"9.18 upbm affinity estimate (log intensity, higher = more binding, comparable within an allelic series)"
same,binding signal,[3],"7.17 upbm affinity estimate (log intensity, higher = more binding, comparable within an allelic series)"
same,binding signal,[4],"9.24 upbm affinity estimate (log intensity, higher = more binding, comparable within an allelic series)"
same,binding signal,[5],"10.1 upbm affinity estimate (log intensity, higher = more binding, comparable within an allelic series)"
same,binding signal,[6],"9.28 upbm affinity estimate (log intensity, higher = more binding, comparable within an allelic series)"
same,binding signal,[7],"9.26 upbm affinity estimate (log intensity, higher = more binding, comparable within an allelic series)"
same,binding signal,[8],"9.32 upbm affinity estimate (log intensity, higher = more binding, comparable within an allelic series)"
same,binding signal,[9],"10.5 upbm affinity estimate (log intensity, higher = more binding, comparable within an allelic series)"
same,binding signal,[10],"7.04 upbm affinity estimate (log intensity, higher = more binding, comparable within an allelic series)"
CGGTACCG,binding signal,[1],"9.38 upbm affinity estimate (log intensity, higher = more binding, comparable within an allelic series)"
same,binding signal,[2],"9.43 upbm affinity estimate (log intensity, higher = more binding, comparable within an allelic series)"
same,binding signal,[3],"7.62 upbm affinity estimate (log intensity, higher = more binding, comparable within an allelic series)"
same,binding signal,[11],"7.72 upbm affinity estimate (log intensity, higher = more binding, comparable within an allelic series)"
same,binding signal,[16],"9.13 upbm affinity estimate (log intensity, higher = more binding, comparable within an allelic series)"
same,binding signal,[4],"9.37 upbm affinity estimate (log intensity, higher = more binding, comparable within an allelic series)"
same,binding signal,[5],"10.4 upbm affinity estimate (log intensity, higher = more binding, comparable within an allelic series)"
same,binding signal,[6],"9.37 upbm affinity estimate (log intensity, higher = more binding, comparable within an allelic series)"
same,binding signal,[12],"7.9 upbm affinity estimate (log intensity, higher = more binding, comparable within an allelic series)"
same,binding signal,[7],"9.28 upbm affinity estimate (log intensity, higher = more binding, comparable within an allelic series)"
same,binding signal,[13],"7.73 upbm affinity estimate (log intensity, higher = more binding, comparable within an allelic series)"
same,binding signal,[17],"9.24 upbm affinity estimate (log intensity, higher = more binding, comparable within an allelic series)"
same,binding signal,[14],"7.69 upbm affinity estimate (log intensity, higher = more binding, comparable within an allelic series)"
same,binding signal,[8],"9.32 upbm affinity estimate (log intensity, higher = more binding, comparable within an allelic series)"
same,binding signal,[9],"10.4 upbm affinity estimate (log intensity, higher = more binding, comparable within an allelic series)"
same,binding signal,[15],"7.78 upbm affinity estimate (log intensity, higher = more binding, comparable within an allelic series)"
same,binding signal,[10],"7.54 upbm affinity estimate (log intensity, higher = more binding, comparable within an allelic series)"
